Data published in PubChem BioAssay (EPA / NIEHS).
Results filed as inconclusive are left out. Calls of active or inactive are those of the source. Rule for the calls: active = hit-call score of the fitted dose curve at least 0.9, where 1 is the maximum; inconclusive = response in the unintended direction; inactive = score below 0.9.

Columns and labels:
[1] = biological target: human Protein Tyrosine Phosphatase Non-receptor Type 6 (PTPN6), PTPN6 (gene 5777) (UniProt P29350); test: NVS_ENZ_hPTPN6: NovaScreen (NVS) Enzymatic Assay for human Protein Tyrosine Phosphatase Non-receptor Type 6 (PTPN6) (AID 2283210)
human Protein Tyrosine Phosphatase Non-receptor Type 6 (PTPN6), PTPN6 (gene 5777), sequence (P29350 whole entry, looked up): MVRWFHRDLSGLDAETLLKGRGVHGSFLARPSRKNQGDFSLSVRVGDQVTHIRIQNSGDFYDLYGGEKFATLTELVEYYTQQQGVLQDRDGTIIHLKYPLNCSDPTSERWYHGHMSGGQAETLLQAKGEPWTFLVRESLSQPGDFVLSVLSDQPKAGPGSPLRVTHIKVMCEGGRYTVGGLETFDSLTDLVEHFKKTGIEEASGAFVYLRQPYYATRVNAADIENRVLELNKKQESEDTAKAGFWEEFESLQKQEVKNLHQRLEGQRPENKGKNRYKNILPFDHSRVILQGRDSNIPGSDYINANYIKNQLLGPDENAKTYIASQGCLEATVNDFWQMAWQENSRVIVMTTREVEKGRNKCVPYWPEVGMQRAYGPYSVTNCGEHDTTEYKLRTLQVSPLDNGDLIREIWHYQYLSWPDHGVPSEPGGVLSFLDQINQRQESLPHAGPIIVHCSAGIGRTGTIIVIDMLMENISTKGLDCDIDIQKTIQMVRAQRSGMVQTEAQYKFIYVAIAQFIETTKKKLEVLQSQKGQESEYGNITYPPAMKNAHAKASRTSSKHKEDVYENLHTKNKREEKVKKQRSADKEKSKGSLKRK
Outline: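 Recombinant human PTPN6 from SF9 cells, enzyme activity followed by fluorescence after mobility-shift separation of substrate and product at 1.33 h. Chemicals first tested at a single 25 uM in duplicate, then confirmed across concentration series; loss of signal relative to DMSO.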

[2] = biological target: Tyrosine-protein phosphatase non-receptor type 12 (Homo sapiens) (UniProt Q05209); test: NVS_ENZ_hPTPN12: NovaScreen (NVS) Enzymatic Assay for human Protein Tyrosine Phosphatase Non-receptor Type 12 (PTPN12) (AID 2283204)
Tyrosine-protein phosphatase non-receptor type 12 (Homo sapiens), sequence (Q05209 whole entry, looked up): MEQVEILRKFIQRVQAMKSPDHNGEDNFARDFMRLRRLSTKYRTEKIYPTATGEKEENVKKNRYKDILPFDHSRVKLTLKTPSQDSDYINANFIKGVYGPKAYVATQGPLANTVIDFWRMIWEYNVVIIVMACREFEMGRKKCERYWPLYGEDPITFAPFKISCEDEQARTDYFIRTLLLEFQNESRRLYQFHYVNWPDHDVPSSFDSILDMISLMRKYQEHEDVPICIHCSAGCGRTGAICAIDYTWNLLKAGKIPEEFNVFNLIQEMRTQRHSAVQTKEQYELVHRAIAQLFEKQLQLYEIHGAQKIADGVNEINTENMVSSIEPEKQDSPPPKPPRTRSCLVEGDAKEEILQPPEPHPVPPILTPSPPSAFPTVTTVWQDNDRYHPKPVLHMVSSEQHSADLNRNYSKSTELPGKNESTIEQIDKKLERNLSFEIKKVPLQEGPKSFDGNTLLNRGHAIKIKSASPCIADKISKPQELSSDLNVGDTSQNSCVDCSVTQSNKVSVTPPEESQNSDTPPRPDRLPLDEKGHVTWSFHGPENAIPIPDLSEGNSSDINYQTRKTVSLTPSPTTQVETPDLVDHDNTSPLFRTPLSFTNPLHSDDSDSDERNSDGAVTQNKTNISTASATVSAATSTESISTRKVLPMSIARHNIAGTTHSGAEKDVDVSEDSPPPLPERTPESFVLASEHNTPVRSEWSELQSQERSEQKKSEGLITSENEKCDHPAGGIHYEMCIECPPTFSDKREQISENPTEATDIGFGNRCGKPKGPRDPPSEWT
Outline: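 Single-concentration duplicates (25 uM) preceded singleton concentration-response up to 50 uM for chemicals passing threshold. Cell-free recombinant PTPN12 activity was read 1.33 h after dosing via fluorescence after mobility-shift separation; loss of signal versus DMSO.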

[3] = biological target: human Protein Tyrosine Phosphatase Receptor Type M (PTPRM), PTPRM (gene 5797) (UniProt P28827); test: NVS_ENZ_hPTPRM: NovaScreen (NVS) Enzymatic Assay for human Protein Tyrosine Phosphatase Receptor Type M (PTPRM) (AID 2283215)
human Protein Tyrosine Phosphatase Receptor Type M (PTPRM), PTPRM (gene 5797), sequence (P28827 whole entry, looked up): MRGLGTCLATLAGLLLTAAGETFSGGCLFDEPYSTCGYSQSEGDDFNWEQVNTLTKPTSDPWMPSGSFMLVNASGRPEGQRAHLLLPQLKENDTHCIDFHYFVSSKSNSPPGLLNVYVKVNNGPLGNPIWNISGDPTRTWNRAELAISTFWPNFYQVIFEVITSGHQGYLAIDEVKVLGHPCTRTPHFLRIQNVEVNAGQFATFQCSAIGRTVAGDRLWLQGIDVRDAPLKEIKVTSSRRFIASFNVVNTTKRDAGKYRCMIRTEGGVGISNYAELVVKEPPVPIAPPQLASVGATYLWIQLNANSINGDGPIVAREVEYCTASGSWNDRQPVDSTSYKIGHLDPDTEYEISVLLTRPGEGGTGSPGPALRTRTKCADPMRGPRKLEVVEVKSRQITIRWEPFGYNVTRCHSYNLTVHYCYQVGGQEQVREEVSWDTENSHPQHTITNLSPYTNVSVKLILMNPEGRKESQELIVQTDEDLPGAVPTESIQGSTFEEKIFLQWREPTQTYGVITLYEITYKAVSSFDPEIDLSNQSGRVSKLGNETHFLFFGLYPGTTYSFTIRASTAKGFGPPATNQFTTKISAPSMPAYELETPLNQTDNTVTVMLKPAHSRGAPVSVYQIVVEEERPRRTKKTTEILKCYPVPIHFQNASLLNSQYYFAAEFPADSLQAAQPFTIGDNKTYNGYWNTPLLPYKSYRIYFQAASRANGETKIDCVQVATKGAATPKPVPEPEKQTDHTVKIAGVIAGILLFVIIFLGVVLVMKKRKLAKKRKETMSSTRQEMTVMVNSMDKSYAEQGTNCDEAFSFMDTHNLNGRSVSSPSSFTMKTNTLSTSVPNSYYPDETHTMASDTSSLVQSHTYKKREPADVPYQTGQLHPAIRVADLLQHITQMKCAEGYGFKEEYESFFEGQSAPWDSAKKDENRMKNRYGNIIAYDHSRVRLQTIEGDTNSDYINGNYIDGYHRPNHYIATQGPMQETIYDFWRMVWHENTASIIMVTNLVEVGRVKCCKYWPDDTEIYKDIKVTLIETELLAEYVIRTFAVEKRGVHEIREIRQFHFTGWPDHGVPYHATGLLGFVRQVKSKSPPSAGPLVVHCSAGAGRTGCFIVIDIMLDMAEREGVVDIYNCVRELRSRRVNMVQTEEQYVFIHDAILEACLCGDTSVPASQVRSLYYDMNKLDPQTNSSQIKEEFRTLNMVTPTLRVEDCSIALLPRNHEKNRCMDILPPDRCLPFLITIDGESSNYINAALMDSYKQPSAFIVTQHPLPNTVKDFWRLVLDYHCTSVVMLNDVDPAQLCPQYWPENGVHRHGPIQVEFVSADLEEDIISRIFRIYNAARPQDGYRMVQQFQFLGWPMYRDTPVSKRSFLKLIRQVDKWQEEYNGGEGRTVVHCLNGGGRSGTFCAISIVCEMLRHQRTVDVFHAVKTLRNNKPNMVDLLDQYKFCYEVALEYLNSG
Outline: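 Read-out is fluorescence after electrophoretic separation of substrate and product, taken 1.33 h post-dosing with recombinant enzyme. Compounds screened at 25 uM in duplicate, then concentration series for actives; activity as signal loss relative to DMSO.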

[4] = biological target: Tyrosine-protein phosphatase non-receptor type 11 (Homo sapiens) (UniProt Q06124); test: NVS_ENZ_hPTPN11: NovaScreen (NVS) Enzymatic Assay for human Protein Tyrosine Phosphatase Non-receptor Type 11 (PTPN11) (AID 2283202)
Tyrosine-protein phosphatase non-receptor type 11 (Homo sapiens), sequence (Q06124 whole entry, looked up): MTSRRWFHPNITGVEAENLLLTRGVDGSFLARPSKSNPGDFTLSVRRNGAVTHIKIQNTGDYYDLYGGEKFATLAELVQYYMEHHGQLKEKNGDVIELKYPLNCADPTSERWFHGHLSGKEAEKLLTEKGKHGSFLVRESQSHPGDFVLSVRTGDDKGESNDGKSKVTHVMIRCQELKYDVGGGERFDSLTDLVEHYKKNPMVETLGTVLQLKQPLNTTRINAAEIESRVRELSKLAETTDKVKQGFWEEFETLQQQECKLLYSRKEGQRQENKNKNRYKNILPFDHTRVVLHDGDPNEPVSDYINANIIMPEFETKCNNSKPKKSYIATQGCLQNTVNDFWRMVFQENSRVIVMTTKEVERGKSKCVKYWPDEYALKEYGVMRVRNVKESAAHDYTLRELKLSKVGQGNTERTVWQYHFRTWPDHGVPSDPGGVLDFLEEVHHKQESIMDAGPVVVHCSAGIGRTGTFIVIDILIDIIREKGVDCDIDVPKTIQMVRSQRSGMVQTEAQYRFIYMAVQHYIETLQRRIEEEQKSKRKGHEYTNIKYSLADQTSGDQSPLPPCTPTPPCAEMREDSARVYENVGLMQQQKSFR
Outline: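 Compounds first tested in duplicate at 25 uM; those reaching ~30% inhibition rerun in singleton concentration-response, top 50 uM. Phosphatase activity measured after 0.5 h by fluorescence with mobility-shift separation, relative to DMSO.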

[5] = biological target: human Protein Tyrosine Phosphatase Non-receptor Type 9 (PTPN9), PTPN9 (gene 5780) (UniProt P43378); test: NVS_ENZ_hPTPN9: NovaScreen (NVS) Enzymatic Assay for human Protein Tyrosine Phosphatase Non-receptor Type 9 (PTPN9) (AID 2283209)
human Protein Tyrosine Phosphatase Non-receptor Type 9 (PTPN9), PTPN9 (gene 5780), sequence (P43378 whole entry, looked up): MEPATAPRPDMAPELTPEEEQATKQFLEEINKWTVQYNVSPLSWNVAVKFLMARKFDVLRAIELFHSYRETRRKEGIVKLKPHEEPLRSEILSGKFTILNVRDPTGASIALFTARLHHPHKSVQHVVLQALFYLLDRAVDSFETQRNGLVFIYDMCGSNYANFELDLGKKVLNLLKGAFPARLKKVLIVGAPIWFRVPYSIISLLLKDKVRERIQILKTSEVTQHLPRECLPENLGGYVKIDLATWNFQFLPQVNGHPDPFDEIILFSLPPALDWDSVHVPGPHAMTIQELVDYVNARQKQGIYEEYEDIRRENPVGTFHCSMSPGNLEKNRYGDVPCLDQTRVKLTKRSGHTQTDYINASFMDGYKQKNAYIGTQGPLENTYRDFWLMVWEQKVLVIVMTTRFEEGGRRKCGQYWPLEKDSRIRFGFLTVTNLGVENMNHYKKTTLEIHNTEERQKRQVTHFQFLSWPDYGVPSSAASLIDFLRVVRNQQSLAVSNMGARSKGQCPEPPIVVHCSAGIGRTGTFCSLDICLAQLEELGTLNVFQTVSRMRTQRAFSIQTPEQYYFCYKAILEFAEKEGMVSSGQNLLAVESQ
Outline: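 Sf9-expressed enzyme in a cell-free assay, fluorescence read 1.33 h after dosing with mobility-shift separation of substrate and product. Tested at 25 uM in duplicate, then up to 50 uM; signal loss versus DMSO.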

[6] = biological target: human Protein Tyrosine Phosphatase Receptor Type F (PTPRF), PTPRF (gene 5792) (UniProt P10586); test: NVS_ENZ_hPTPRF: NovaScreen (NVS) Enzymatic Assay for human Protein Tyrosine Phosphatase Receptor Type F (PTPRF) (AID 2283213)
Outline: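 Cell-free fluorescence enzyme assay with recombinant protein and substrate; product separated by electrophoretic mobility shift. Read 1 h after dosing, single 25 uM duplicate screen, then concentration-response up to 50 uM; loss of signal vs DMSO.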

[7] = biological target: human Raf-1 Proto-Oncogene, serine/threonine Kinase (RAF1), RAF1 (gene 5894) (UniProt P04049); test: NVS_ENZ_hRAF1: NovaScreen (NVS) Enzymatic Assay for human Raf-1 Proto-Oncogene, serine/threonine Kinase (RAF1) (AID 2283216)
human Raf-1 Proto-Oncogene, serine/threonine Kinase (RAF1), RAF1 (gene 5894), sequence (P04049 whole entry, looked up): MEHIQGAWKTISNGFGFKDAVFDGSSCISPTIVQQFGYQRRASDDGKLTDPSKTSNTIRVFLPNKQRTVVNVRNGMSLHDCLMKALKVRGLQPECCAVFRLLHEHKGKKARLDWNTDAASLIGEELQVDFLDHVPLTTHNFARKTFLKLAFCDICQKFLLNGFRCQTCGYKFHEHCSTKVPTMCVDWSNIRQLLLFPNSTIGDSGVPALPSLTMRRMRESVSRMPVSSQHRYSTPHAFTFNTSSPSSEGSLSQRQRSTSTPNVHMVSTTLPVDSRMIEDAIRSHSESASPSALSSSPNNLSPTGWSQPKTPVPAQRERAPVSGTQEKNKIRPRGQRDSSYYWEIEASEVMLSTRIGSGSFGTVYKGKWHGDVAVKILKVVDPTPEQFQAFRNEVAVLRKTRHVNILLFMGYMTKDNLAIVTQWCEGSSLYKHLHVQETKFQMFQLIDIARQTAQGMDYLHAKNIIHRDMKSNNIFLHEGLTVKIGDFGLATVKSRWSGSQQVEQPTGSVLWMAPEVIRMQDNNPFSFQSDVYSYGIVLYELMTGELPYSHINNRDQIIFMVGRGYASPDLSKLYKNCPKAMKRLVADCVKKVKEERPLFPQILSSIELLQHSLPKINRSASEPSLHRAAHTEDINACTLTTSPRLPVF
Outline: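 Single-point screening at 25 uM (duplicate), followed by singleton concentration-response to 50 uM maximum for chemicals exceeding threshold. Enzyme activity from fluorescent substrate-product mobility-shift separation after 1 h, relative to DMSO.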

[8] = biological target: human Sirtuin 2 (SIRT2), SIRT2 (gene 22933) (UniProt Q8IXJ6); test: NVS_ENZ_hSIRT2: NovaScreen (NVS) Enzymatic Assay for human Sirtuin 2 (SIRT2) (AID 2283217)
human Sirtuin 2 (SIRT2), SIRT2 (gene 22933), sequence (Q8IXJ6 whole entry, looked up): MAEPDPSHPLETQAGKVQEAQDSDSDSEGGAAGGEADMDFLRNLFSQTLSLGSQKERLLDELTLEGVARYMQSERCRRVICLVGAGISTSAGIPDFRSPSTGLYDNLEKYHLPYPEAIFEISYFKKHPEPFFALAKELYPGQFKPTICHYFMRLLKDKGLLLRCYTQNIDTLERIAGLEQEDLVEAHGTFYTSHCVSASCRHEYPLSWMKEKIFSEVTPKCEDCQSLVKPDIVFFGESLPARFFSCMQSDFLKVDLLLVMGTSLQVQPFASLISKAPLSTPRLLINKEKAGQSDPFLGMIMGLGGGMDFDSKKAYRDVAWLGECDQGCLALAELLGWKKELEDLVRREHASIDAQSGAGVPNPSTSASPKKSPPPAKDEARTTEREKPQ
Outline: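 Single-point duplicate screen at 25 uM, then concentration-response (max 50 uM) for chemicals passing threshold. Enzyme activity of recombinant human SIRT2 measured after 1 hr by fluorescence with mobility-shift separation of product; DMSO baseline.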

[9] = biological target: human Tyrosine Protein Kinase Receptor Tie-2 (Tie2), TEK (gene 7010) (UniProt Q02763); test: NVS_ENZ_hTie2: NovaScreen (NVS) Enzymatic Assay for human Tyrosine Protein Kinase Receptor Tie-2 (Tie2) (AID 2283225)
Outline: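 Substrate and product were separated by mobility shift and detected by fluorescence after a 1-hour reaction with recombinant Tie2. Chemicals passing a 25 uM single-point screen were titrated to a maximum of 50 uM. Results were normalized to DMSO baseline.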

[10] = biological target: human Vascular Endothelial Growth Factor Receptor 1 (VEGFR1), FLT1 (gene 2321) (UniProt P17948); test: NVS_ENZ_hVEGFR1: NovaScreen (NVS) Enzymatic Assay for human Vascular Endothelial Growth Factor Receptor 1 (VEGFR1) (AID 2283226)
Outline: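 Kinase activity of recombinant human VEGFR1 was read by fluorescence after electrophoretic separation of product from substrate, 1 h post-dosing; initial duplicate single-point testing at 25 uM, followed by concentration-series follow-up, with DMSO as baseline.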

[11] = biological target: Tyrosine-protein phosphatase non-receptor type 13 (Homo sapiens) (UniProt Q12923); test: NVS_ENZ_hPTPN13: NovaScreen (NVS) Enzymatic Assay for human Protein Tyrosine Phosphatase Non-receptor Type 13 (PTPN13) (AID 2283205)
Outline: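 Screened first at a single 25 uM in duplicate; compounds passing the threshold (e.g. 30% inhibition) were rerun in concentration series, top 50 uM. Recombinant enzyme, fluorescent substrate, mobility-shift separation, 0.5 h read. Data fitted as inhibition relative to DMSO.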

## O=P(OCCCl)(OCCCl)OCCCl
[1]
  outcome: inactive

## CO[C@@H]1[C@H](OC(=O)NC(=O)CCl)CC[C@]2(CO2)[C@H]1[C@@]1(C)O[C@@H]1CC=C(C)C
[2]
  outcome: inactive

## OCCCBr
[2]
  AC50: 25 µM (active)
[1]
  outcome: inactive
[3]
  AC50: 13 µM (active)

## CCN(CC)N=O
[4]
  outcome: inactive
[2]
  outcome: inactive
[5]
  outcome: inactive
[6]
  outcome: inactive
[3]
  outcome: inactive
[7]
  outcome: inactive
[8]
  outcome: inactive
[9]
  outcome: inactive
[10]
  outcome: inactive

## O=Cc1ccco1
[11]
  AC50: 0.13 µM (active)

## Nc1ccc(Oc2ccc(N)cc2)cc1
[5]
  outcome: inactive
[1]
  AC50: 17 µM (active)

## CC(C)(C)OOC(=O)c1ccccc1
[1]
  outcome: inactive

## Clc1ccc(C(c2ccc(Cl)cc2)C(Cl)Cl)cc1
[1]
  outcome: inactive

## CC(C)(C)OOC(C)(C)CCC(C)(C)OOC(C)(C)C
[1]
  AC50: 39 µM (active)

## C[C@]12C=CC3=C4CCC(=O)C=C4CC[C@H]3[C@@H]1CC[C@@H]2O
[7]
  outcome: inactive

## N#CC(Br)Br
[7]
  outcome: inactive

## Cc1ccc(N=C=O)cc1N=C=O
[8]
  AC50: 25 µM (active)
